Measured values from paper PMC4336329 (PLoS ONE, 2015).
Out of some 310,000 compounds screened, about 14,000 (4.5%) showed an effect of 50% or more. The effect is printed as a negative number. The entries come from a sample that favours strong results as a whole.

Target: human ether-à-go-go-related gene (hERG) potassium channel (human, UniProt Q12809)
Assay: primary screen, population patch clamp on CHO cells stably expressing hERG; higher = less effect of the substance
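Note: peak tail current of the secondary pulse compared with the same well before compound.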

Sequence of human ether-à-go-go-related gene (hERG) potassium channel (Q12809 whole entry, looked up): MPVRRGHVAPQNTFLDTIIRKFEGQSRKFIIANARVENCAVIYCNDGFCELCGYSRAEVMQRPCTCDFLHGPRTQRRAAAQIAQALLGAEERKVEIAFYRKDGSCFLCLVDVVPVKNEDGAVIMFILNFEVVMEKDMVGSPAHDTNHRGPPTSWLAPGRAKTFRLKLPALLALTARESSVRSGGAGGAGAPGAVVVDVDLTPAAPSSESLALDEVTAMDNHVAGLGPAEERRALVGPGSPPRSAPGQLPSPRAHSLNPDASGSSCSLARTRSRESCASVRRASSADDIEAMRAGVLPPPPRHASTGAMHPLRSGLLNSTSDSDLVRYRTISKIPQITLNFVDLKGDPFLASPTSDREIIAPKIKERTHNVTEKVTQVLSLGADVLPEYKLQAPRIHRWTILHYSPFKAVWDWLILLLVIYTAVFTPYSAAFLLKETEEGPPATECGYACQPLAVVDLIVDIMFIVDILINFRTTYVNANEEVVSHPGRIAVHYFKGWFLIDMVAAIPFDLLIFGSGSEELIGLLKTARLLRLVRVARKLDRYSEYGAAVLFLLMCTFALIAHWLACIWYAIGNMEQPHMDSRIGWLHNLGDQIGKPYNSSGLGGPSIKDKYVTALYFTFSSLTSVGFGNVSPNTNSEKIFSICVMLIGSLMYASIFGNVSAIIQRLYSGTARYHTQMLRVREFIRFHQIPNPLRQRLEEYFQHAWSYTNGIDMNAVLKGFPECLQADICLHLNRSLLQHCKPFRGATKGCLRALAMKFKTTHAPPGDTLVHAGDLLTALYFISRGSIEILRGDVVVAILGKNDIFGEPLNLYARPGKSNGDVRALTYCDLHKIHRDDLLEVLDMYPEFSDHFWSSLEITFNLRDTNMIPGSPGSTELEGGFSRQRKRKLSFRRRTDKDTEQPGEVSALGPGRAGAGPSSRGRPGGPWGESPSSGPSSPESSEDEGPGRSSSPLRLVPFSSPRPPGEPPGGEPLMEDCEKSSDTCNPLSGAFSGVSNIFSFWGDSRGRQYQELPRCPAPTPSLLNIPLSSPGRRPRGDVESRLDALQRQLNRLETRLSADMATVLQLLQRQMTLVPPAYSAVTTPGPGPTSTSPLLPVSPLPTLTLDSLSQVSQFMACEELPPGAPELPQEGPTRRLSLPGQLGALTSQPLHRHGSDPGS

SMILES	hERG current change (%, negative = inhibition) at 10uM [%]
COc1ccc(CCn2c(C(C)C)nc3c(c(=O)c4ccccc4n3C)c2=O)cc1	-30
COc1ccc(C)cc1Nc1n[n+](-c2ccccc2)c(-c2ccc(N(C)C)cc2)s1.[Cl-]	-49.3
CCn1c(N2CCN(C(=O)Nc3ccc(F)cc3)CC2)nc2ccccc21	-68.2
CC1CCCN(CC(O)COC(c2ccccc2)c2ccccc2)C1 (stereo not shown)	-65
CN(C)S(=O)(=O)c1cccc(NC(=O)c2ccc(OC(F)(F)F)cc2)c1	-27.8
Cn1c(N)c(C(=O)NCc2ccccc2Cl)sc1=S	18
COc1ccc(CC[NH+](C)CCCN2CC(c3ccccc3)CC2=O)cc1OC.O=C([O-])C(=O)[O-] (stereo not shown)	-71.1
Cc1ccc(C(=O)c2nocc2C(=O)c2cccs2)cc1	-19.7
CCn1c(CSCc2ccc(F)cc2)nnc1SCC(=O)N1CCN(c2ccccc2)CC1	-58.6
Cc1cc(NC(=O)CSc2ccc3nnc(-c4cccc(F)c4)n3n2)no1	-14.3
COCCn1c(SCC(=O)Nc2cccc(S(N)(=O)=O)c2)nc2cc(Cl)ccc2c1=O	-38.8
Nc1c(C=C2C=CC(=O)C=C2)c(=O)nc2sc(CC(=O)N3CCCC3)nn12	8.79
O=S(=O)(NCC(c1ccc2c(c1)OCO2)N1CCOCC1)c1ccc(Br)cc1 (stereo not shown)	-16
C/C(=N/Nc1ccccc1[N+](=O)[O-])c1ccc([N+](=O)[O-])cc1	5.07
Cn1ccc(NS(=O)(=O)c2cc(Br)ccc2Br)n1	0.158
O=S(=O)(c1cccs1)N1CCN(c2ccc(F)cc2)CC1	-43.1
COc1cc2nc(N(CCCN(C)C)C(=O)c3ccc(S(=O)(=O)N4CCc5ccccc5C4)cc3)sc2cc1OC.Cl	-9.41
COC(=O)C1=C(C)N(Cc2ccccc2)C(=NCc2ccc(OC)cc2)N[C@H]1c1cccc(F)c1	6.76
CCCCN(CCCC)C(=O)c1cc(Cl)ccc1[N+](=O)[O-]	-1.4
Cc1cc(C)c(OCCNCc2ccccc2)c(C)c1.O=C(O)C(=O)O	-5.71
CC(C)(C)n1cn[nH]c1=S	22
CCn1c(-c2cc(-c3ccc(OC(C)C)cc3)nc3ccccc23)n[nH]c1=S	2.71
CCOC(=O)N1CCN(CCC(=O)Nc2ccc(Br)cc2)CC1	-33.2

SMILES	hERG current change (%, negative = inhibition) at 10uM [%]
Nc1ccccc1NC(=O)NC(=O)c1ccccc1	12.5
CCCCNS(=O)(=O)c1ccc(S(=O)(=O)NCc2ccncc2)cc1	-9.06
COc1cc(Br)c(-c2sc(Nc3ccccc3)n[n+]2-c2ccccc2)cc1OC.[Cl-]	-68.7
O=C(Nc1nccs1)C1CCN(S(=O)(=O)c2ccc(Cl)c(C(F)(F)F)c2)CC1	-0.668
CC(C)(C)c1ccc(OC(=O)N2CCOCC2)cc1	14
Cc1ccnn1C(C)C(=O)O (stereo not shown)	26.3
COc1ccc(OC)c2c1cc(C(=O)N[C@@H](C)C(=O)N[C@@H](C(=O)O)c1ccccc1)n2C	19.2
O=C(CCCn1c(=S)[nH]c2ccccc2c1=O)N1CCCCC1	-10.4
Cc1ccc(NC(=O)c2cc([N+](=O)[O-])ccc2N2CCOCC2)cc1C	-42.3
CC[n+]1ccccc1/C=C1\Sc2ccc(C)cc2N1C.[I-]	-62.5
Cc1nnc(SCc2ccccc2)nc1/C=C/NOCc1ccc(Cl)cc1Cl	13.9
CCN(CC)C(=O)Cn1cc(C(=O)C(=O)NCCCn2ccnc2)c2ccccc21	27.8
O=C(NCc1ccc2c(c1)OCO2)c1ccc(CSCc2cccc(Cl)c2)o1	-11.1
O=C(c1ccccc1)N(Cc1ccc2c(c1)OCO2)Cc1nc2ccccc2c(=O)[nH]1	-15.4
CC(=O)Nc1ccc(NC(=O)C2CC(=O)Nc3nc4ccccc4n32)cc1 (stereo not shown)	24.6
CCc1ccc(CNC(=O)C2Cc3cc(S(=O)(=O)N4CCCC4)ccc3N2C(C)=O)cc1 (stereo not shown)	-25.9
Cc1ccc(C(=O)N/C(=C\c2cccc([N+](=O)[O-])c2)C(=O)NC(Cc2ccccc2)C(=O)O)cc1 (stereo not shown)	15.3
CC(Oc1ccccc1)C(=O)NC1C(=O)N2C1SC(C)(C)C2C(=O)[O-].[K+] (stereo not shown)	35.9
Cc1ccc2c(c1)C1CN(C)CCC1N2C(=O)c1cccs1 (stereo not shown)	-22
O=C(C1CC(=O)N(c2ccc(F)cc2)C1)N1CCN(c2ccc(F)cc2)CC1 (stereo not shown)	-73.1
CN1CCC(=NNC(=O)c2ccc(N(Cc3ccc(Cl)cc3)S(C)(=O)=O)cc2)CC1	-38
COc1ccc(C(=O)/C=C/NCc2ccc(C)cc2)cc1	-17.2
Cc1ccc(N2CCN(CC(O)COc3ccccc3)CC2)cc1 (stereo not shown)	-50.9
